Results as given in PubChem BioAssay AID1159580 (chemical genetic matrix, 2015).
Screen size: about 5,500 compounds; about 2,000 (36%) were called active. Not shown: some 18% with an inconclusive outcome. No stated cut-off is given here; in the data, active means normalized growth mostly below about 0.91 (no sharp cut-off); inconclusive means no clear call, values can overlap the other calls; inactive means mostly above about 0.92. Some of the results follow.

Experiment: chemical genetic growth profiling, strain panel (AID 1159580);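 further: tested at 20 µM; growth read once vehicle control cultures reached saturation at 30 °C; 1 = growth at the plate median or of vehicle wells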
Conditions: growth OD

Measured: normalized growth

CCOC(N)=O
inactive: S. cerevisiae deletion strains, locus YJR075W, strain HOC1, stronger effect = lower value 1.01 | S. cerevisiae deletion strains, locus YKL009W, strain mrt4, stronger effect = lower value 1.02 | S. cerevisiae deletion strains, locus YKL068W, stronger effect = lower value 1.01 | S. cerevisiae deletion strains, locus YKL085W, strain MDH1 (second series), stronger effect = lower value 1 | S. cerevisiae deletion strains, locus YKL085W, strain MDH1, stronger effect = lower value 1 | S. cerevisiae deletion strains, locus YKL160W, strain elf1, stronger effect = lower value 0.994 | S. cerevisiae deletion strains, locus YKL190W, strain CNB1, stronger effect = lower value 1 | S. cerevisiae deletion strains, locus YKR001C, strain vps1, stronger effect = lower value 1.01 | S. cerevisiae deletion strains, locus YKR026C, strain gcn3, stronger effect = lower value 0.992 | S. cerevisiae deletion strains, locus YKR091W, strain srl3, stronger effect = lower value 0.992 | S. cerevisiae deletion strains, locus YLL001W, strain dnm1, stronger effect = lower value 1.01 | S. cerevisiae deletion strains, locus YLL026W, stronger effect = lower value 0.998 | S. cerevisiae deletion strains, locus YLL041C, strain sdh2, stronger effect = lower value 0.995 | S. cerevisiae deletion strains, locus YLR027C, strain aat2, stronger effect = lower value 0.996 | S. cerevisiae deletion strains, locus YLR039C, strain RIC1, stronger effect = lower value 1.01 | S. cerevisiae deletion strains, locus YLR058C, strain SHM2, stronger effect = lower value 1 | S. cerevisiae deletion strains, locus YLR102C, strain apc9, stronger effect = lower value 1.02 | S. cerevisiae deletion strains, locus YLR113W, strain HOG1, stronger effect = lower value 0.989 | S. cerevisiae deletion strains, locus YLR221C, strain rsa3, stronger effect = lower value 0.992 | S. cerevisiae deletion strains, locus YLR258W, strain gsy2, stronger effect = lower value 0.99 | S. cerevisiae deletion strains, locus YLR262C, strain YPT6 (second series), stronger effect = lower value 0.998 | S. cerevisiae deletion strains, locus YLR262C, strain YPT6, stronger effect = lower value 0.977 | S. cerevisiae deletion strains, locus YLR268W, strain sec22, stronger effect = lower value 1 | S. cerevisiae deletion strains, locus YLR320W, strain mms22, stronger effect = lower value 0.988 | S. cerevisiae deletion strains, locus YLR330W, strain CHS5, stronger effect = lower value 1.01 | S. cerevisiae deletion strains, locus YLR342W, strain FKS1 (second series), stronger effect = lower value 1.04 | S. cerevisiae deletion strains, locus YLR342W, strain FKS1, stronger effect = lower value 0.987 | S. cerevisiae deletion strains, locus YLR357W, strain rsc2, stronger effect = lower value 0.97 | S. cerevisiae deletion strains, locus YLR370C, strain arc18, stronger effect = lower value 0.995 | S. cerevisiae deletion strains, locus YLR371W, strain rom2, stronger effect = lower value 1.02 | S. cerevisiae deletion strains, locus YLR384C, strain iki3, stronger effect = lower value 0.999 | S. cerevisiae deletion strains, locus YLR418C, strain cdc73, stronger effect = lower value 0.996 | S. cerevisiae deletion strains, locus YML016C, strain PPZ1, stronger effect = lower value 0.997 | S. cerevisiae deletion strains, locus YML032C, strain rad52, stronger effect = lower value 1.02 | S. cerevisiae deletion strains, locus YML120C, strain ndi1, stronger effect = lower value 1.02 | S. cerevisiae deletion strains, locus YML124C, strain tub3, stronger effect = lower value 0.995 | S. cerevisiae deletion strains, locus YMR058W, strain fet3, stronger effect = lower value 1 | S. cerevisiae deletion strains, locus YMR078C, strain ctf18, stronger effect = lower value 1.01 | S. cerevisiae deletion strains, locus YMR125W, strain sto1, stronger effect = lower value 0.986 | S. cerevisiae deletion strains, locus YMR129W, stronger effect = lower value 1 | S. cerevisiae deletion strains, locus YMR205C, strain PFK2, stronger effect = lower value 0.982 | S. cerevisiae deletion strains, locus YMR223W, strain ubp8, stronger effect = lower value 1.02 | S. cerevisiae deletion strains, locus YMR231W, strain pep5, stronger effect = lower value 0.995 | S. cerevisiae deletion strains, locus YMR263W, strain SAP30, stronger effect = lower value 0.998 | S. cerevisiae deletion strains, locus YMR307W, strain GAS1, stronger effect = lower value 1.02 | S. cerevisiae deletion strains, locus YNL067W, strain RPL9B, stronger effect = lower value 0.999 | S. cerevisiae deletion strains, locus YNL071W, strain lat1, stronger effect = lower value 1.01 | S. cerevisiae deletion strains, locus YNL128W, strain TEP1, stronger effect = lower value 1.01 | S. cerevisiae deletion strains, locus YNL153C, strain GIM3, stronger effect = lower value 0.995 | S. cerevisiae deletion strains, locus YNL183C, strain NPR1, stronger effect = lower value 0.925 | S. cerevisiae deletion strains, locus YNL209W, strain ssb2, stronger effect = lower value 1 | S. cerevisiae deletion strains, locus YNL233W, strain BNI4, stronger effect = lower value 1 | S. cerevisiae deletion strains, locus YNL248C, strain rpa49, stronger effect = lower value 1 | S. cerevisiae deletion strains, locus YNL250W, strain rad50, stronger effect = lower value 1.02 | S. cerevisiae deletion strains, locus YNL271C, strain bni1, stronger effect = lower value 1.02 | S. cerevisiae deletion strains, locus YNL298W, strain CLA4, stronger effect = lower value 1.02 | S. cerevisiae deletion strains, locus YNL307C, strain MCK1, stronger effect = lower value 1.01 | S. cerevisiae deletion strains, locus YNL322C, strain KRE1 (second series), stronger effect = lower value 0.994 | S. cerevisiae deletion strains, locus YNL322C, strain KRE1, stronger effect = lower value 1 | S. cerevisiae deletion strains, locus YNR049C, strain mso1, stronger effect = lower value 1.01 | S. cerevisiae deletion strains, locus YNR052C, strain pop2, stronger effect = lower value 1.01 | S. cerevisiae deletion strains, locus YOL006C, strain TOP1, stronger effect = lower value 1 | S. cerevisiae deletion strains, locus YOL012C, strain htz1 1.41 | S. cerevisiae deletion strains, locus YOL147C, strain pex11, stronger effect = lower value 1.01 | S. cerevisiae deletion strains, locus YOR001W, strain rrp6, stronger effect = lower value 0.994 | S. cerevisiae deletion strains, locus YOR061W, strain CKA2, stronger effect = lower value 1 | S. cerevisiae deletion strains, locus YOR069W, strain VPS5, stronger effect = lower value 1 | S. cerevisiae deletion strains, locus YOR070C, strain gyp1, stronger effect = lower value 0.991 | S. cerevisiae deletion strains, locus YOR080W, strain dia2, stronger effect = lower value 0.994 | S. cerevisiae deletion strains, locus YOR083W, strain WHI5, stronger effect = lower value 1 | S. cerevisiae deletion strains, locus YOR106W, strain vam3, stronger effect = lower value 0.998 | S. cerevisiae deletion strains, locus YOR136W, strain idh2, stronger effect = lower value 1.01 | S. cerevisiae deletion strains, locus YOR144C, strain elg1, stronger effect = lower value 1.01 | S. cerevisiae deletion strains, locus YOR184W, strain ser1, stronger effect = lower value 1.01 | S. cerevisiae deletion strains, locus YOR231W, strain MKK1, stronger effect = lower value 1 | S. cerevisiae deletion strains, locus YOR265W, strain rbl2, stronger effect = lower value 0.986 | S. cerevisiae deletion strains, locus YOR270C, strain vph1, stronger effect = lower value 1 | S. cerevisiae deletion strains, locus YOR290C, strain snf2, stronger effect = lower value 0.997 | S. cerevisiae deletion strains, locus YOR316C, strain cot1, stronger effect = lower value 1.02 | S. cerevisiae deletion strains, locus YPL051W, strain arl3, stronger effect = lower value 1 | S. cerevisiae deletion strains, locus YPL055C, strain LGE1, stronger effect = lower value 0.976 | S. cerevisiae deletion strains, locus YPL078C, strain atp4, stronger effect = lower value 0.989 | S. cerevisiae deletion strains, locus YPL106C, strain sse1, stronger effect = lower value 0.969 | S. cerevisiae deletion strains, locus YPL240C, strain hsp82, stronger effect = lower value 0.995 | S. cerevisiae deletion strains, locus YPL241C, strain CIN2, stronger effect = lower value 0.992 | S. cerevisiae deletion strains, locus YPL256C, strain CLN2, stronger effect = lower value 0.987 | S. cerevisiae deletion strains, locus YPR119W, strain clb2, stronger effect = lower value 1.01 | S. cerevisiae deletion strains, locus YPR141C, strain kar3, stronger effect = lower value 1.01 | S. cerevisiae deletion strains, locus YPR163C, strain tif3, stronger effect = lower value 1.01 | S. cerevisiae deletion strains, locus YPR167C, strain met16, stronger effect = lower value 1.01 | S. cerevisiae deletion strains, strain wtn01, stronger effect = lower value 1 | S. cerevisiae strains, strain wild type, stronger effect = lower value 1.01
